# From ChEMBL document CHEMBL3433997, “St. Jude Leishmania screening dataset” (2016)
# Biological target: Glucose transporter (Leishmania mexicana) (UniProt O61059)
# Assay: ST_JUDE_LEISH: Cytotoxicity at 2uM final concentration against transgenic Leishmania Mexicana promastigotes LmGT2 that are glucose transport deficient and complemented with the L. Mexicana glucose transporter 2. Activity is measured by DNA content using SYBR green in vitro
# Assay type: functional
row,Compound,inhibition [%]
1,Cc1ccc(CN2CCCN(Cc3cccc(NC(=O)c4ccc(Cl)c(Cl)c4)c3)CC2)cc1,-0.82
2,O=C(NC1CC1)c1ccc2cc(C(=O)N3Cc4ccccc4C(c4ccccc4)C3)ccc2c1 (stereo not given),-1.42
3,O=C(Nc1ccc(Oc2ccccc2)cc1)N[C@@H](Cc1ccc(O)cc1)C(=O)NC1CCN(Cc2ccc(O)c([N+](=O)[O-])c2)C1 (stereo not given in full),0.33
4,OC(COCc1ccc(-c2ccccc2)cc1)CN1CCCCC1 (stereo not given),3.58
5,CC(C)c1ncc(-c2ccncc2)c(C2CCC(CNC(=O)c3ccncc3)CC2)n1 (stereo not given),1.87
6,Nc1cccc(CNCc2ccc(-c3ccc(-c4nc5cc(C(F)(F)F)ccc5[nH]4)s3)cc2)c1,0.65
7,Cc1ccccc1C1CCN(C2CCC(NC(=O)/C=C/c3cc(F)ccc3C(F)(F)F)CC2)CC1 (stereo not given),1.99
8,O=[N+]([O-])c1nc(Br)n(Cc2ccc(Cl)cc2)n1,4.39
9,Cc1ccc(NS(=O)(=O)c2cccs2)cc1-c1cccc(C(=O)Nc2ccc(F)cc2)c1,1.16
10,Nc1nccc2ccc(-c3ccnc(NCc4cccnc4)n3)cc12,11.2
11,O=C(/C=C/c1ccc(Cl)c(Cl)c1)NCCCCCN1CCCN(C(=O)Nc2ccc([N+](=O)[O-])cc2)CC1,4.07
12,CCc1c(C)nc(-n2nc(C)cc2NC(=O)C2c3ccccc3Oc3ccccc32)[nH]c1=O,3.35
13,CN1CC[C@@H](Oc2cc(NC(=O)Nc3ccc(Cl)c(C(F)(F)F)c3)ccc2Cl)C1,0.51
14,COc1ccc(-c2ccc(Nc3cccc(S(=O)(=O)CCN4CCC(CCN(C)C)CC4)c3)nc2)cn1,1.63
15,CCCc1cc(=O)[nH]c(-n2nc(C)cc2NC(=O)C(CC)c2ccccc2)n1 (stereo not given),4.69
16,CCCCNC(=N)c1ccc(OCCCCCOc2ccc(C(=N)NCCCC)cc2)cc1,-0.11
17,CS(=O)(=O)c1ccc2[nH]c(-c3cc(-c4ccc(OCCN5CCOCC5)cc4)cnc3N)nc2c1,4.16
18,Cc1sc(CNCCCNc2cc(=O)c3ccccc3[nH]2)cc1Br,0.93
19,COc1ccc(CNCc2ccccc2)cc1-c1ccc(S(=O)(=O)NCCN2CCCC2)s1,4.5
20,Cc1cccc2nc(-c3cccc(-c4ccc(NC(=O)C5CCCO5)cc4)c3)[nH]c12 (stereo not given),2.04

row,Compound,inhibition [%]
1,O=C(/C=C/c1ccc(Cl)c(Cl)c1)NCCCCCN1CCCN(C(=O)Nc2cccc(C(F)(F)F)c2)CC1,3.62
2,Cc1cccc2nc(-c3ccc(-c4cccc(NC(=O)CN5CCN(C)CC5)c4)s3)[nH]c12,2.66
3,O=C(Nc1nc2cc(S(=O)(=O)NCc3ccc(Cl)c(Cl)c3)ccc2n1CCCN1CCCC1)c1ccc(Cl)cc1,3.04
4,O=C(Nc1ccccc1)Nc1cccc(-c2nn3c(OCC4CCCCN4)cccc3c2-c2ccncc2)c1 (stereo not given),1.3
5,CCC(C)NCCC(c1ccccc1)c1ccccc1O (stereo not given),4.41
6,CCOc1ccc(CCC(=O)O)cc1OCC,2.88
7,O=C(NC1CCC1)C1CCN(C(c2ccc(Cl)cc2)c2ccc(Cl)cc2)CC1,-0.82
8,COc1cc(Cc2cnc(N)nc2N)c2c(c1OC)OC(C)C=C2 (stereo not given),2.25
9,CCOc1cccc(C(=O)Nc2ccc(-c3nc4ccccc4[nH]3)cc2)c1,3.58
10,O=C(Nc1cccc(-c2ccc(-c3nc4cc(C(F)(F)F)ccc4[nH]3)cc2)c1)c1ccncc1,5.09
11,Oc1cc(Nc2ccnc3cc(-c4ccc(CN5CCCCC5)o4)c(Cl)cc23)c(Cl)cc1F,1.57
12,CCC(C)NC(=O)Nc1ccc(-c2cccc(-c3nc4ccccc4[nH]3)c2)cc1 (stereo not given),5.49
13,COc1cc(CNCCCNc2nc(=O)c3sccc3[nH]2)c2[nH]cc(Cl)c2c1,87.6
14,CC(C)Oc1cccc(-c2ccc(C(=O)NCC3CCCN(Cc4cccc(C(F)(F)F)c4)C3)s2)c1 (stereo not given),-3
15,CCN(C)c1cc(C(=O)N[C@@H](Cc2ccccc2)[C@H](O)CNC(C)(C)c2cccc(OC)c2)cc(N2CCCC2=O)c1,4.41
16,CN(C)CCCOc1cc(NC(=O)Nc2ccc(-c3ccncc3)c3ccccc23)ccc1I,7.69
17,Cc1n[nH]c2cc(Nc3nccc(Nc4ccc(Oc5ccccc5)cc4)n3)ccc12,6.15
18,O=C(CC1CCCC1)Nc1ccc2c(c1)CCC2,1.69
19,O=C1CCCN1CCCNCc1ccc(-c2cccc(-c3nc4ccccc4[nH]3)c2)cc1,4.94
20,N#Cc1ccc2c(c1)CCN(CCC1CCC(NC(=O)c3cc4ccc(Br)cc4[nH]3)CC1)C2 (stereo not given),1.16
